# Compound activity deposited in PubChem by National Center for Advancing Translational Sciences (NCATS).
# TDP1 inh: TDP1 (human) enzyme inhibition | Q9NUW8 | recombinant TDP1, AlphaScreen DNA substrate cleavage | Potency, µM (series often up to 130 µM), most hits filed as inhibitors | actives 0.28% (n = 350,000) | AID 485290; further: nearly all actives have a fitted effect of over 40% in size
# Target sequence (Q9NUW8 whole entry, looked up): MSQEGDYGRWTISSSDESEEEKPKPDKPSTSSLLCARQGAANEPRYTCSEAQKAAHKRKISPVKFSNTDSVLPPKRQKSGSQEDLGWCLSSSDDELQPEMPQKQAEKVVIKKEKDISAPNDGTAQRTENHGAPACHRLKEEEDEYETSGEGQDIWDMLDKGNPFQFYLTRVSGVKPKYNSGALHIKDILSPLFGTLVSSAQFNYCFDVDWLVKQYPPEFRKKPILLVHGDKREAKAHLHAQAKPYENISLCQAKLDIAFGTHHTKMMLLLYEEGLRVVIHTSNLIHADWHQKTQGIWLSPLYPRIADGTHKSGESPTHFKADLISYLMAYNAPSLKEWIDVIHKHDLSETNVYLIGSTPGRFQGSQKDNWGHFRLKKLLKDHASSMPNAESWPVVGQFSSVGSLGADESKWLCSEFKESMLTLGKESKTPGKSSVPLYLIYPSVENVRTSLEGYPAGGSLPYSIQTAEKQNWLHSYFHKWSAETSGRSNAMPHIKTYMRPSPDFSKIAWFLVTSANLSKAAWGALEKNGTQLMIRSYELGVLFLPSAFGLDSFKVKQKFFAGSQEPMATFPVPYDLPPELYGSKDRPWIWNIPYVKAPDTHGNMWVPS
#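 Recombinant human Tdp1 (E. coli-expressed, 1 nM final) preincubated with compounds 15 min at room temperature, then 5'-biotin/3'-phosphotyrosine-FITC DNA substrate (15 nM final) added for 5 min. AlphaScreen beads (10 ug/ml final) added 10 min; cleavage lowers signal.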
# ELG1 DNA repair: ELG1-dependent DNA repair inhibition | Potency, µM (series often up to 46.1 µM), hits mostly inhibitors | actives 2.3% (n = 330,000) | HEK293T ELG1-luciferase reporter, luminescence, 16 h; DNA damage induced by 5-fluorouridine; further: nearly all actives have a fitted effect of over 55% in size
#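 Overnight (16 hr) co-exposure of 2,000 cells/well to 5-fluorouridine and compound at 37 °C preceded detection. Luciferase was quantified via ONE-Glo luminescence; loss of signal denotes inhibition.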
# IL1B secr inh: inhibitors of inflammasome signaling (IL-1 beta secretion). THP-1 LPS/ATP IL-1B secretion, AlphaLISA, 16 h; active compounds read low. activity change, % at 57.5 µM. actives 4.7% (n = 360,000); in the data active means activity change below about -50%; inconclusive means mostly about -30% to -49%
#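 THP-1 cells pretreated 1 hr with compounds (up to 57.5 uM final), then stimulated with LPS (250 ng/mL final) plus ATP (1.25 mM final); secreted IL-1B measured by AlphaLISA after 16 hr, decreased signal indicating inhibition.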
# DT40 TDP1 no CPT: qHTS for Inhibitors of human tyrosyl-DNA phosphodiesterase 1 (TDP1): qHTS in cells in absence of CPT; Potency, µM (top dose mostly 46.2 µM), actives largely listed as inhibitors; actives 15% (n = 420,000); AID 686978, 2013; DT40 Tdp1-/- hTDP1 cells, no CPT, ATP luminescence, 48 h; further: nearly all actives have a fitted effect of over 55% in size
#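 Camptothecin absent (DMSO only). Human TDP1-complemented DT40 knockout cells, 400 cells/well, 37 °C for minimum 48 hr; ATP measured via CellTiter-Glo, 30 min dark incubation, luminescence.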
# Giardia kill: kills Giardia lamblia; Giardia lamblia trophozoite viability; activity change, % at 7.66 µM, hits read low; actives 0.15% (n = 340,000); in the data active means activity change below about -80%; inconclusive means between about -30% and that limit;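 further: parasites exposed to compound for two days anaerobically before the ATP read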
#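 Each well holds 100 Giardia trophozoites and compound. After two days (48 hrs) at 37 deg C in anaerobic conditions, ATP is quantified by luminescence.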
# DT40 TDP1 CPT: growth inhibition of DT40 Tdp1-/-;hTDP1 cells with camptothecin (screen for TDP1 inhibitors); chicken DT40 Tdp1-/-;hTDP1 cells + 20 nM CPT, ATP luminescence, 48 h; actives 12% (n = 420,000); Potency, µM (titrated, usually from 46.2 µM), hits mostly inhibitors; AID 686979; further: nearly all actives have a fitted effect of over 55% in size
#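 Chicken DT40 Tdp1-/- cells complemented with human TDP1, 400 cells/well, exposed to compounds plus 20 nM camptothecin for at least 48 h at 37 C; viability read as ATP content by CellTiter-Glo luminescence.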
# A number is an active result; - = inactive; ? = inconclusive; . = no result given; ! = repeats disagree; [ ] = dose if it differs, or a comment. The list is not random: actives were taken first. Their share in the collection is about 19%. Unless noted, the call rests on the fitted dose curve; in most records, active means well fitted curve in the direction sought with a large enough effect; inconclusive means small, poorly fitted or top-dose-only effect, or another doubt; inactive means no such curve, though single readings can be large; an effect the other way counts as inactive or inconclusive.
SMILES,TDP1 inh,ELG1 DNA repair,IL1B secr inh,DT40 TDP1 no CPT,Giardia kill,DT40 TDP1 CPT
CC(C)C1=CC2=CCC3C(C)(C(=O)O)CCCC3(C)C2CC1 (stereo not drawn) (tested in a mixture with another compound),-,-,.,.,.,.
CC(=O)N1CCN(C(=O)c2cccc(S(=O)(=O)NCc3ccccc3)c2)CC1,.,?,-,-,-,-
O=C1C2CCCN2C(=O)N1CCN1CCN(c2cccc(C(F)(F)F)c2)CC1 (stereo not given),.,.,-,8.2µM,-,-
CCOc1ccccc1N(C)C(=O)c1cc2c(=O)n(CC)c3ccccc3c2s1,.,?,-68,21µM,-,21µM
Cc1ccccc1NC(=O)N1CCN(c2ncccn2)CC1,-,-,-,-,-,-
C/C(=N/NC(=O)CNC(=O)c1cccs1)c1ccco1,-,-,-,-,-,-
Oc1cccc(/C=N/Nc2cccc3cccnc23)c1,-,?,-75,?,-,?
Cc1cc(F)ccc1NC(=O)C1CCC(CNS(=O)(=O)c2ccc3c(c2)CCCC(=O)N3)CC1 (stereo not given),-,.,.,-,.,?
COc1ccc(Cl)cc1NC(=O)Nc1cccc([N+](=O)[O-])c1C,-,?,-,23.1µM,-,?
CCOc1ccc(CNC(=O)c2nn(-c3ccc(OC)cc3)c(=O)c3c2c2ccccc2n3C)cc1,-,.,.,-,.,-
CCCCCCCCC(=O)N/N=C/c1ccccn1,-,-,-,?,-,18.4µM
O=C1[C@H]2[C@H]3[C@H](O)[C@H](O)C/C(=N/OCc4ccccc4)[C@H]3CC[C@@H]2C(=O)N1C1CCCCC1,-[21 µM],.,.,.,.,.
CCOC(=O)C1CCN(Cc2cc(C(C)(C)C)c(O)c(C(C)(C)C)c2)CC1,-,-,?,18.4µM,-,?
O=C(Nc1ccn(CCCNCCN2CCOCC2)c(=O)n1)OCc1ccccc1,.,.,-,-,-,-
O=C(CCSc1ccc(F)cc1)NNC(=O)c1ccc([N+](=O)[O-])cc1,-,-,-,-,-,-
CC(C)C(=O)Nc1c(-c2cccs2)c(=O)c2ccccc2n1C,-,-,-,-,-,-
Cc1cccc(N2C(=O)CC(N(C(=O)c3ccco3)c3cccc(C)c3)C2=O)c1 (stereo not given),-,-,-,-,-,-
c1ccc(-c2nc(NCCCn3ccnc3)c3ccccc3n2)cc1,-,?,-73.2,-,-,-
CC(=O)c1cccc(NC(=O)c2c(F)c(F)c(F)c(F)c2F)c1,-,?,-,29.1µM,-,?
Cc1ccc([C@H]2C[C@H](O)[C@@H](n3cc(COC(=O)c4ccccc4)nn3)CN2C(=O)c2cccs2)cc1,.,.,-,?,.,?
Cc1ccccc1C(=O)OCC(=O)N(C)c1c(N)n(Cc2ccccc2)c(=O)[nH]c1=O,-,-,-,-,-,-
CN(C)c1ccc(/C=N/Nc2nncc3ccccc23)cc1,.,?,-,13µM,?,?
CCN1C(=O)[C@H]2[C@H]3[C@H](O)[C@H](O)C/C(=N/OCC(C)C)[C@@H]3CC[C@@H]2C1=O,-[21 µM],.,.,.,.,.
CCc1ccc(S(=O)(=O)NCc2cccn2Cc2cccc(C)c2)cc1,-,.,.,?,.,?
CCn1c(Cn2nnc(-c3ccccc3)n2)nnc1SCc1ccc(Cl)c(Cl)c1,-,?,-,23µM,-,21µM
SMILES,TDP1 inh,ELG1 DNA repair,IL1B secr inh,DT40 TDP1 no CPT,Giardia kill,DT40 TDP1 CPT
Cc1ccsc1CCN1C(=O)N(c2ccccc2)C(=O)C1CC(=O)Nc1ccc(Cl)cc1 (stereo not given),-,.,.,?,.,26µM
CSc1ccc(-c2sc(Nc3ccccc3)n[n+]2-c2ccc(F)cc2)cc1,.,-,-,23.1µM,-,11.6µM
CN(C(=O)c1c[nH]c2ccc(S(=O)(=O)Nc3cccc(C(F)(F)F)c3)cc2c1=O)C1CCCCC1,-,.,.,-,.,-
O=c1[nH]c2ccc(NCc3ccc(F)cc3)cc2[nH]1,-,?,-,?,-,-
COc1cccc(Cn2c(=O)c(-c3cccs3)nc3cnc(N4CCOCC4)nc32)c1,.,.,.,-,.,-
N#Cc1c(N)nc(N)nc1Nc1ccc(Br)cc1,-,?,-,15µM,-,?
CCOC(=O)c1ccccc1NC(=O)Cn1ncc2c([nH]c3ccccc32)c1=O,-,.,.,?,.,-
COc1cccc(C(=O)N2c3cc(C)ccc3C(C)(c3ccccc3)CC2(C)C)c1 (stereo not given),-[12.3 µM],.,.,15µM,.,?
Cc1cccc(OCCNC(=O)c2cccc(Oc3ccc(C(F)(F)F)cc3[N+](=O)[O-])c2)c1,-,?,-,29.1µM,-,23.1µM
Cc1cccc(NC(=S)NC(C)CCc2ccccc2)c1 (stereo not given),-,-,-95.7,?,-,?
Cc1oc(-c2ccccc2F)nc1CN1CCC(C(=O)NC2CCCCCCC2)CC1,-,-,-,23.1µM,-,?
Cc1ccccc1Nc1nc(N)nc(CSc2nc3ccccc3c(=O)n2CCCO)n1,-,?,-,18.4µM,-,?
COc1ccc(NC(=O)C2C3C=CC4(O3)C2C(=O)N(CCCN2CCCC(C)C2)C4C(=O)NC2CCCCC2)cc1 (stereo not given),-[0.0935 µM],-,-,-,-,-
O=C(CC(Nc1ccc(F)cc1)c1ccccc1)c1ccccc1 (stereo not given),-,?,-,-,-,-
Cc1ccc(C)c(S(=O)(=O)Nc2ccc(C(=O)NCCCN(C)C)cc2)c1,.,.,-,?,.,-
C=CCN(c1ccc(C(=O)Nc2ccc(NC(C)=O)cc2)cc1)S(C)(=O)=O,-,-,-,23µM,-,?
Oc1ccc(-c2sc(Nc3ccccc3)n[n+]2-c2ccc(F)cc2)cc1,.,-,-,-,-,-
Cc1ccc(NC2CCCN(C(=O)c3ccc(C)c(N4CCNC4=O)c3)C2)cc1C (stereo not given),-,-,-,-,-,-
CCCCCN=Cc1c(C)[nH]n(-c2nc3ccccc3s2)c1=O,-,?,-,4.6µM,?,2.1µM
Cc1cc(C)n(-c2cc(C(C)(C)C)nc3c(-c4ccccc4)cnn23)n1,-,?,.,?,-,-
COc1cc2c(NC3CCN(C)CC3)nc(N3CCCN(C)CC3)nc2cc1OCCOCCN(C)C,.,.,.,-,.,?
CCC12CN3CC(CC)(CN(C1)C3c1c[nH]c3ccccc13)C2=O (stereo not given),-,.,.,16µM,.,-
CC1=C(C(=O)OC(C)C)C(c2ccccc2Cl)CC(=O)N1 (stereo not given),-,-,-,12µM,-,21µM
O=C(NCCc1ccccc1)c1ccc2c(c1)S(=O)(=O)c1ccccc1C2=O,.,.,-,13µM,-,?
O=c1c(-c2nn[nH]n2)coc2ccc(Cl)cc12,-,-,-,-,-,-
CS(=O)(=O)N1c2ccccc2[C@]2(Br)C[C@H]3C(=O)N[C@@H](Cc4ccccc4)C(=O)N3[C@H]12,.,.,-,?,-,?
